Measured values: PubChem BioAssay AID1634 (National Center for Advancing Translational Sciences (NCATS), 2009)
Hit rate of the full screen: of about 260,000 compounds, about 150 (0.058%) were called active. Calls come from the whole dose curve; as a rule, active = well fitted inhibition curve with a large enough effect; inconclusive = small, poorly fitted or top-dose-only effect; inactive = no such curve, though single readings can be large or run the other way. What follows is part of a selection rich in actives, with near analogues and random picks from the rest. Entries that show only a call come without a potency.

What follows are compounds tested against Pyruvate kinase PKM (Homo sapiens) (UniProt P14618) (assay: qHTS Assay for Inhibitors of Human Muscle isoform 2 Pyruvate Kinase). Conditions: purified PKM2, ATP generation, Kinase-Glo luminescence; series mostly up to 57.5 µM.
Sequence of Pyruvate kinase PKM (Homo sapiens) (P14618 whole entry, looked up, canonical isoform): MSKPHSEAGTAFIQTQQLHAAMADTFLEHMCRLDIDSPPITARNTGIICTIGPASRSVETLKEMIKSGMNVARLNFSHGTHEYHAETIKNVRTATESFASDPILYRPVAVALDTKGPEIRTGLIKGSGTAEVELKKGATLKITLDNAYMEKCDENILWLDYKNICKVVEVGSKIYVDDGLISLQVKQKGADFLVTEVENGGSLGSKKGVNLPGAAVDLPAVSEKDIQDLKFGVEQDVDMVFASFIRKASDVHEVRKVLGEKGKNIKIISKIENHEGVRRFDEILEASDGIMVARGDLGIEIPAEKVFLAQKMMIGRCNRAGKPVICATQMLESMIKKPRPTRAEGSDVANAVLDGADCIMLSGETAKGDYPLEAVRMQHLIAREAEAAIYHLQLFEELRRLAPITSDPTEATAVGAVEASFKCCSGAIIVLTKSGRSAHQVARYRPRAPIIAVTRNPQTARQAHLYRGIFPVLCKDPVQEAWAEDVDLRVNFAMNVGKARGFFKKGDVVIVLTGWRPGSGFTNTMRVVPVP
Procedure: NIH Chemical Genomics Center [NCGC] Matthew G. Vander Heiden, M.D., Ph.D. [Harvard Medical School, 77 Avenue Louis Pasteur, Boston, MA 02115] […] ATP generation was detected in a coupled reaction by luciferase-mediated luminescence, an ATP-dependent process. […] The enzyme was assayed at an intermediate level of activity to screen for both inhibitors and activators.
NCGC Assay Protocol Summary: Three uL of substrate mix (at r.t.) in assay buffer (50 mM Imidazole pH7.2, 50 mM KCl, 7 mM MgCl2, 0.01% Tween 20, 0.05% BSA) was dispensed into white solid bottom 1,536 well microtiter plates so that the final concentrations of substrates in the assay were 0.1 mM ADP and 0.5 mM PEP. 23 nL of compound were delivered by a pin tool and 1 uL of enzyme mix in assay buffer (4 degree Celsius) was added. Plates were incubated at room temperature for 1 hour. Two uL of detection mix (Kinase-Glo, Promega; at 4 degree Celsius protected from light) was added and luminescence read by a ViewLux (Perkin Elmer) at 5 second exposure/plate. Data were normalized to the uninhibited and AC100 inhibition (no enzyme). To monitor activation, the first column contained a titration of the activator, NCGC00031955-01 (16-point 1:2 dilutions in duplicate starting at 57 uM) and the first 16 rows of column 4 contained 57 uM of NCGC00031955-01.
Note: nearly all actives have a fitted effect of over 60% in size.
Potency is the fitted concentration of half-maximal effect.

Compound	Potency
Cc1ccnc(NC(=O)c2ccoc2C)c1	14.1 µM (active)
Cc1ccccc1-c1nnn(CC(=O)c2ccc(S(=O)(=O)N3CCCC3)cc2)n1	inactive
O=S(=O)(c1ccc(F)cc1)N1CCN(C(=S)NCc2ccco2)CC1	inactive
COc1ccc(OC)c(Nc2nc(-c3ccc(O)c(O)c3)cs2)c1	inactive
CCNc1nc(NC(C)C)nc(OCCOC(=O)c2ccccc2)n1	inactive
COC(=O)c1[nH]c2ccccc2c1NC(=O)CN1CCCc2ccccc21	inactive
O=C(NCc1ccccn1)c1c(O)c2c([nH]c1=O)CCCC2	inactive
CCn1c(SCC(=O)N/N=C/C=C/c2ccccc2[N+](=O)[O-])nnc1-c1ccccc1	inactive
CC(C)Nc1ncnc2c1nnn2Cc1ccccc1	inactive
Cc1cc(NC(=O)CSc2nnc(-c3ccc(Cl)s3)o2)no1	inactive
CN(C)/C=C1\C=C(c2ccccc2)OC1=O	inactive
COc1ccc(-c2nnn(CC(=O)N(CCO)C(C(=O)NC3CCCC3)c3ccc(F)cc3)n2)cc1 (stereo unspecified)	inactive
O=c1[nH]c(-c2cccs2)nc2ccccc12	inactive
Cc1ccnc(-n2sc3ccccc3c2=O)n1	inactive
COCc1cc(=O)[nH]c(SC)n1	inactive
O=C(NC1=NCCS1)[C@H](Cc1ccccc1)N1C(=O)c2ccccc2C1=O	inactive
Cc1ccc(N(C(=O)c2ccc(CN3CCOCC3)o2)C(C(=O)NCCC(C)C)c2cccs2)c(C)c1 (stereo unspecified)	inactive
O=[N+]([O-])c1ccccc1Nc1ccc(O)cc1	inactive
O=C(CCC(=O)N1CCN(S(=O)(=O)c2ccccc2)CC1)NC1CCCc2ccccc21 (stereo unspecified)	inactive
COc1ccccc1C(=O)N/C(=C/c1ccco1)C(=O)Nc1ccc(C(=O)O)cc1	inactive
CN(C(=O)CSc1nnc(N)s1)c1c(N)n(Cc2ccccc2)c(=O)[nH]c1=O	inactive
Cc1ccc(CNC(=O)C2CCCN2C(=O)NCc2ccccc2)cc1 (stereo unspecified)	inactive

Compound	Potency
O=S(=O)(Nc1nccs1)c1ccc2c(c1)OCCO2	inactive
Cc1cc(-c2ccc(/C=N/n3cnnc3)o2)c([N+](=O)[O-])cc1C	inactive
Cn1c(SCC(=O)Nc2cccc(O)c2)nnc1-c1ccc(S(=O)(=O)N2CCOCC2)cc1	inactive
Nc1cccc(S(=O)(=O)Nc2ccc(SC(F)F)cc2)c1	inactive
COc1ccc(-c2nnc(SC(C)C#N)o2)cc1 (stereo unspecified)	inactive
Cc1ccc(S(=O)(=O)N2CCN(Cc3cccc(C)c3O)CC2)cc1	inactive
Cc1cc(C)c(S(=O)(=O)N2C=CC(C(F)(F)F)=NCC2)c(C)c1	inactive
COc1ccc(COCCN2CCN(S(=O)(=O)c3ccccc3)CCC2=O)cc1	inactive
Cc1ccc(NC(=O)OCCNC(=O)c2ccncc2)cc1	inactive
CCC(C)(C)NC(=O)C1c2ccccc2Oc2ccccc21	inactive
O=S(=O)(c1ccc(Br)cc1)c1nc(-c2ccccc2)oc1NCc1cccnc1	inactive
CN(C)N=Nc1ccc2nc[nH]c2c1	inactive
CCn1c(NCCc2ccc(OC)c(OC)c2)nc2c1c(=O)n(C)c(=O)n2C	inactive
CCCc1nc(N2CCN(C)CC2)c2sc(=S)n(-c3ccccc3)c2n1	inactive
COC(=O)c1cc2c(N)c(C(=O)c3ccc(Cl)cc3)sc2nc1C(OC)OC	inactive
NC(=O)COC(=O)/C=C/c1ccc2ccccc2n1	inactive
CN(C(=O)COC(=O)c1cc(-c2ccco2)nc2ccccc12)C1CCS(=O)(=O)C1 (stereo unspecified)	inactive
O=C(CSc1nnc(-c2cccs2)n1Cc1ccccc1)N1CCc2ccccc2C1	inactive
Cc1ccc(NC(=O)c2cc(-c3ccc(C)o3)nc3ccccc23)nc1	inactive
Cn1c2ccccc2c(=O)c2c(=O)n(Cc3ccco3)c(COc3ccccc3)nc21	inactive
c1cc(-n2cnnn2)ccc1NC1=NCCC1	inactive
COc1ccc(C(=O)NC(=S)Nc2ccc(Cl)cn2)cc1OC	inactive

Compound	Potency
O=C(COC(=O)CCC(=O)c1cccs1)NCc1ccco1	inactive
CN(C)S(=O)(=O)c1ccc(NC(=O)COC(=O)c2n[nH]c3ccccc23)cc1	inactive
COc1ccc(CS(=O)/C(Cl)=C(/Cl)C(=O)Nc2ccc(OC)nc2)cc1 (stereo unspecified)	inactive
Cc1noc(C)c1C(=O)OCC(=O)N1CCN(S(=O)(=O)c2ccc3ccccc3c2)CC1	inactive
O=C(Cn1c(COc2ccccc2)nc2ccccc21)Nc1cc(Cl)c(Cl)cc1Cl	inactive
S=c1[nH]nc(-c2cccs2)n1/N=C/c1cn(-c2ccccc2)nc1-c1ccc(Cl)cc1	inactive
CC(C)NC(=O)CCCn1c(=S)[nH]c2cc3c(cc2c1=O)OCO3	inactive
CCN(/N=C/c1ccccc1)c1cc(=O)n(C)c(=O)[nH]1	inactive
CCc1nnc(NC(=O)CSc2nc3c(c(=O)n2-c2ccccc2OC)SCC3)s1	inactive
Cn1c(=O)c2c(nc(SCCNS(=O)(=O)c3ccccc3)n2C)n(C)c1=O	inactive
COC(=O)[C@@]1(Cc2ccccc2)[C@H]2c3cc(C(=O)N4CCCC4)n(Cc4ccc(C)o4)c3C[C@H]2CN1C(=O)c1ccccc1	inactive
Cc1ccc(C)c(S(=O)(=O)Nc2cccc(-n3cnnn3)c2)c1	inactive
COc1ccc(-c2csc(Cc3nc(O)cs3)n2)cc1	inactive
COc1cccc(CNC(=O)CCC2CCCN(C(=O)c3cc(C)[nH]n3)C2)c1 (stereo unspecified)	inactive
CCC1CCCCN1CCCNC(=O)Cn1nc(-c2ccccc2)ccc1=O (stereo unspecified)	inactive
COc1ccc(S(=O)(=O)Nc2ccc(F)cc2)c(C)c1C	inactive
COc1ccc(C2CC(c3ccc([N+](=O)[O-])cc3)=NN2C(C)=O)cc1 (stereo unspecified)	inactive
O=C(c1ccc(-c2ccccc2)cc1)C1CCCN(C(=O)c2cncs2)C1 (stereo unspecified)	inactive
CC(C)(C)C(=O)OCc1nc(-c2ccc(O)c(O)c2)cs1	inactive
CC(C)CCn1cnc2c1c(=O)n(CC(=O)NC(N)=O)c(=O)n2Cc1ccccc1	inactive
Cc1ccc(-c2nc(SCC(=O)Nc3ccccc3OC(F)F)c3c(C)c(C(=O)O)sc3n2)cc1	inactive
Cc1noc(C)c1S(=O)(=O)Nc1ccc(C(=O)N2CCN(c3ccc(F)cc3)CC2)cc1	inactive

Compound	Potency
O=S(=O)(c1ccc(F)cc1)N1CCN(C(=S)NC2CCCC2)CC1	inactive
O=C(NCCN1C(=O)S/C(=C\c2cccnc2)C1=O)c1ccc(S(=O)(=O)N2CCCC2)cc1	inactive
O=[N+]([O-])c1cc(Br)c(O)c(/C=N/Nc2nc3ccccc3s2)c1	inactive
O=C(c1ccc[nH]c1=S)N1CCN(S(=O)(=O)c2ccc(Br)cc2Cl)CC1	inactive
S=c1nc(C23CC4CC(CC(C4)C2)C3)nc2sccn12	inactive
CC1CC(c2ccccc2)n2nc(NC(=O)c3cccs3)nc2N1 (stereo unspecified)	inactive
CCc1nnc(NS(=O)(=O)c2ccc(NS(=O)(=O)c3ccccc3)cc2)s1	inactive
O=c1cc(CO)oc(C(Nc2cccc([N+](=O)[O-])c2)c2ccccn2)c1O (stereo unspecified)	inactive
CCOc1ccc(S(=O)(=O)Nc2nccs2)cc1	inactive
O=C(Cc1cccs1)Nc1nnc(SCc2ccc(F)cc2)s1	inactive
CN(C)c1ccc(C=C2C(=O)OC3(CCCC3)OC2=O)cc1	inactive
Cc1cc(C)n(CCC(=O)N2CCN(S(=O)(=O)c3ccc(C)c(C)c3)CC2)n1	inactive
Nc1ccccc1Sc1cc(Cl)nnc1Cl	inactive
CSc1ccc(/C=N\NC(=O)COc2ccc(Cl)cc2Br)cc1	inactive
O=C(COc1cc(Cl)c(Cl)cc1Cl)NCCc1ccccn1	inactive
CCOc1cccc2c1OC1(CCCCC1)N1N=C(c3cccnc3)CC21 (stereo unspecified)	inactive
N#Cc1ccc(OCc2nnc(-c3ccc([N+](=O)[O-])cc3)o2)cc1	inactive
COc1cccc(/C=N\NC(=O)C2=NNC(=O)C2C)c1O (stereo unspecified)	17.8 µM (active)
O=C(Cn1nc(CNc2ccc(Cl)cc2)[n+]2c1CCCCC2)c1ccc(Cl)cc1	inactive
CN(CCc1ccccc1)c1ccc([N+](=O)[O-])cn1	inactive
O=C(c1c(F)cccc1Cl)N1CCN(S(=O)(=O)c2ccc3c(c2)OCCCO3)CC1	inactive
COC(=O)C1=C(C)NC(=O)CC1c1ccccc1OC (stereo unspecified)	inactive

Compound	Potency
O=C(CSc1nnc(-c2ccc(NS(=O)(=O)c3ccccc3)cc2)o1)NCC1CCCO1 (stereo unspecified)	inactive
Cn1c(SCC(=O)N/N=C/c2ccc(O)c(O)c2)nc2ccccc21	inactive
Cc1ccc(S(=O)(=O)N2CCCC2C(=O)NCc2ccco2)cc1 (stereo unspecified)	inactive
COC(=O)c1[nH]c2ccccc2c1NS(=O)(=O)c1ccc(OC)cc1OC	inactive
Cc1cc(C(=O)N/N=C/c2ccccc2[N+](=O)[O-])c(C)o1	inactive
O=C(NCc1ccco1)c1cccn2c(=O)c3c4c(sc3nc12)CCCC4	inactive
Cc1ccc(O)c(CNc2nc3ccccc3[nH]2)c1	inactive
CC(=O)c1cc(C#N)c(SCC(=O)Nc2nccs2)nc1C	inactive
Cc1nc(SCC(=O)N2CC(=O)Nc3ccccc32)c2c(C)c(C)sc2n1	inactive
Cc1ccccc1CN1C[C@@H]2C[C@@H](c3cn(C)nc3-c3ccccc3)N3CCC[C@@]23C1=O	inactive
Cc1ccc(OS(=O)Nc2cccc3nccnc23)cc1 (stereo unspecified)	inactive
Cc1ccc(CCC(=O)Nc2ncc(Cc3cc(Cl)ccc3Cl)s2)o1	inactive
Cc1ccc(-c2cc(C(=O)N/N=C/C=C/c3ccco3)c3ccccc3n2)cc1C	inactive
O=C(NCc1cccs1)C1CCN(S(=O)(=O)c2ccc3c(c2)OCCO3)CC1	inactive
CC(=O)c1c(C)[nH]c(C(=O)Nc2cc(S(=O)(=O)N(C)C)ccc2C)c1C	inactive
Cc1ccccc1-n1nc(C)c2c1N=C1C(Cl)=CC(Cl)=CN1C2c1ccc(C(=O)O)cc1 (stereo unspecified)	inactive
COc1ccc(C(=O)/C=C/Nc2ccccn2)cc1	15.8 µM (active)
CN(C)c1nc(N)nc(CSc2nnnn2-c2cccc3ccccc23)n1	inactive
